Reference: PubChem BioAssay

assay: small-molecule microarray binders of probe aDKK1, primary screen, biochemical, biotinylated probe, 635/667 nm fluorescence (AID 1099); conditions: higher = more signal;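 further: score merges 667nm spot fluorescence with signal to noise across triplicate slides; reference of the scale not given here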

| Compound | composite z-score |
| --- | --- |
| C=CCC(OC(C)=O)[C@@H]1[C@@H](N(Cc2ccc(-c3ccccc3)cc2)C(=O)c2ccc(-c3ccccc3)cc2)c2cc(OCCCO)ccc2N1C(=O)c1ccc2ccccc2c1 (stereo not given in full) | -0.302 |
| CCOC(=O)C[C@H]1[C@H](OC(=O)c2cc3ccccc3oc2=O)[C@@H](NC(=O)c2ccc3ccccc3n2)c2cc(OCCCO)ccc2N1C(=O)Cc1ccc(OC)cc1 | -0.207 |
| Cc1ccc(S[C@]2(C(=O)NCC(F)(F)F)CC(=O)N(Cc3cc(C(F)(F)F)cc(C(F)(F)F)c3)[C@@H]2c2ccc(CO)cc2)cc1 | -0.193 |
| COC(=O)[C@@]1(Cc2ccc(OC)cc2)[C@H]2c3cc(C(=O)N4CCCC4)n(CCc4c[nH]c5ccc(O)cc45)c3C[C@H]2CN1C(=O)c1ccccc1 | 1.24 |
| NC(=O)[C@@]1(Cc2ccccc2)COC(c2ccc(OCCCO)cc2)=N1 | 0.618 |
| COCCOC(=O)N1C(=O)[C@@]2(c3cc(C#CCCO)ccc31)[C@H](C(=O)Nc1nc3ccccc3s1)[C@H]1C(=O)O[C@H](c3ccccc3)[C@H](c3ccccc3)N1[C@@H]2c1ccc(O)cc1 | 0.513 |
| COc1ccc([Si](C)(C)[C@@H]2[C@@H](CCO)O[C@]3(C(=O)N(Cc4ccccc4)c4ccc(N5CCOC5=O)cc43)[C@H]2C)cc1 | 0.0274 |
| C=C(/C(=C/C[C@H](OC(C)=O)c1ccc(CO)o1)c1cnc2ccccc2c1)C(C)C | -0.151 |
| COC(=O)[C@@]1(Cc2ccccc2)[C@H]2c3cc(C(=O)N4CCCC4)n(CCc4ccccn4)c3C[C@H]2CN1C(=O)c1ccccc1 | 0.897 |
| COCC(=C=CC[C@H](O)c1ccc(OCCO)cc1)CCO | 0.0019 |
| CCOC(=O)C1=C[C@@H](C(C)(C)C)N(S(=O)(=O)c2ccc(C)cc2)[C@H]1c1cccc2ccccc12 | 0.166 |
| C=CC[C@@]1(C(=O)NCCCOC)N=C(c2ccc(OCCCO)cc2)O[C@@H]1c1ccccc1 | 2.31 |
| [N-]=[N+]=Nc1ccccc1C[C@]1(C(=O)NCCN2CCOCC2)COC(c2ccc(OCCCO)cc2)=N1 | 0.424 |
| Cc1ccc(F)cc1S(=O)(=O)N[C@@H]1CCN(Cc2ccc(Br)cc2)C1 | -0.16 |
| OCCCC1=CC(c2ccc(CN3CCCC3)cc2)N(Cc2cc3c(cc2Br)OCO3)CC1 (stereo not given) | 0.0738 |
| COC(=O)C1=CC(CCCO)=CC(c2ccc(CN3CCCC3)cc2)N(Cc2cccc(OC(F)(F)F)c2)C=C1C(=O)OC (stereo not given) | 0.752 |
| CC(CO)N1C(=O)[C@@H]2[C@H]3C(=O)OCC=C[C@H]3OC23C=CCN(Cn2nnc4ccccc42)C(=O)[C@@H]13 (stereo not given in full) | -0.162 |
| CC(C)NC(=O)[C@@]1(c2ccc([N+](=O)[O-])cc2)CC(=O)N(C2CCCCC2)[C@@H]1c1ccc(CO)cc1 | -0.723 |

| Compound | composite z-score |
| --- | --- |
| O=C1CS(=O)(=O)C(c2cccc([N+](=O)[O-])c2)N1c1ccccc1 (stereo not given) | 0.913 |
| NC(=O)NCC#Cc1ccc2c(c1)[C@]1(C(=O)N2)[C@H](c2ccccc2OCCO)N2[C@H](c3ccccc3)[C@H](c3ccccc3)OC(=O)[C@H]2[C@@H]1C(=O)NC[C@H](O)c1ccccc1 | -0.224 |
| CCCC[C@@H](O)C1=C(COc2ccccc2)C[C@H]2C(=O)N(Cc3ccccc3)C(=O)[C@H]2[C@H]1CO | -0.302 |
| COC(=O)[C@@]1(Cc2ccc(F)cc2)[C@H]2c3cc(C(=O)N(C)C)n(Cc4ccc(OC(F)(F)F)cc4)c3C[C@H]2CN1C(=O)c1ccccc1 | -0.0448 |
| COCCOC(=O)N1C(=O)[C@@]2(c3cc(C#CC4=CCCCC4)ccc31)[C@H](c1ccccc1OCCO)N1[C@H](c3ccccc3)[C@H](c3ccccc3)OC(=O)[C@H]1[C@@H]2C(=O)N1CCN(c2ncccn2)CC1 | -0.149 |
| O=C1OCCC=C[C@H]2OC34C=CCN(c5ccc6ccccc6c5)C(=O)[C@H]3N(CCCO)C(=O)[C@@H]4C12 (stereo not given in full) | -0.258 |
| CCCC=C(CCC)[C@@H](NS(=O)(=O)CC12CCC(CC1=O)C2(C)C)c1ccc(C(=O)OC)cc1 (stereo not given in full) | 0.615 |
| CC(C)[Si](C#C[Si](C(C)C)(C(C)C)C(C)C)(O[C@H](c1ccccc1)c1cn(Cc2ccccc2)nn1)C(C)C | -0.138 |
| C[N+](C)(C)CCCC[C@@H]1NC(=O)[C@@H]2C[C@H](C(=O)NCCCCCCN)[C@H](c3cccc(OCCO)c3)N2C1=O | 1.85 |
| COC(=O)[C@@H]1N=C(c2ccc(OCCCO)cc2)O[C@@H]1C | 0.017 |
| Cc1ccc(N2C(=O)c3ccccc3[C@@H](C(=O)NCCCN(C)C)[C@@H]2c2ccc(CO)cc2)nc1 | 1.51 |
| C#CCN(Cc1ccccc1Br)[C@H](/C=C/c1ccccc1)[C@@H](O)Cc1ccccc1 | 0.12 |
| COCCOC(=O)N1C(=O)[C@@]2(c3cc(C#CC4=CCCCC4)ccc31)[C@H](c1ccccc1OCCO)N1[C@H](c3ccccc3)[C@H](c3ccccc3)OC(=O)[C@H]1[C@@H]2C(=O)NC[C@H](O)c1ccccc1 | 0.036 |
| NCCCCCCNC(=O)[C@@H]1C[C@@H]2C(=O)N[C@@H](CCCCN)C(=O)N2[C@@H]1c1ccc(O)cc1 | 0.13 |
| C=CC[C@]1(C(=O)N2CCOCC2)COC(c2ccc(OCCCO)cc2)=N1 | -0.016 |
| COc1ccc(C(=O)Nc2ccc(CN3C(=O)[C@]4(O[C@H](CC(=O)N5Cc6ccccc6C[C@H]5CO)[C@@H]([Si](C)(C)c5ccc(OC)cc5)[C@@H]4C)c4ccccc43)cc2)cc1 | -0.196 |
| CCCNC(=O)[C@@H]1c2ccccc2C(=O)N(Cc2ccc(OC(F)(F)F)cc2)[C@H]1c1ccc(CO)cc1 | 0.53 |
